Laboratory results from PubChem BioAssay (NCATS).
Several values for one entry are separate records, joined by “and”; a condition that tells them apart may be missing. Equal values may be shown once. Inconclusive results are not listed. Activity calls are given as the source filed them. Unless noted, the call rests on the fitted dose curve; in most records, active means well fitted curve in the direction sought with a large enough effect; inconclusive means small, poorly fitted or top-dose-only effect, or another doubt; inactive means no such curve, though single readings can be large; an effect the other way counts as inactive or inconclusive.

Key:
[1] = Cellular Toxicity (caspase-3) HepG2 (AID 654); conditions: HepG2 caspase-3 activation, luminescence, 0% = DMSO only, 100% = tamoxifen; series mostly up to 92.2 µM;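 further: cells exposed to compound for 16 hours before reading; 0% = DMSO alone and 100% = caspase signal from 100 µM tamoxifen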
Method in brief: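 Cells plated 5 hr at 37 °C, compound added, incubated 16 hr at 37 °C. Caspase-Glo 3/7 reagent followed, 20 min at room temperature, then luminescence read. Activation scored as signal increase; AC50 from Hill fit.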

[2] = Cellular Toxicity (caspase-3) Jurkat (AID 655); conditions: Jurkat caspase-3 activation, luminescence, DMSO = 0%, tamoxifen = 100%; series mostly up to 92.2 µM;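 further: cells exposed to compound for 16 h at 37 °C before reading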
Method in brief: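 qHTS in human Jurkat T-cell leukemia line: 16 hr compound treatment at 37 °C, caspase-3/7 activity measured by Caspase-Glo luminescence. AC50 derived from Hill equation.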

[3] = Cellular Toxicity (caspase-3) HUV-EC-C (AID 656); conditions: HUV-EC-C cells, caspase-3 activation (apoptosis), vehicle = 0, 100 µM tamoxifen = 100%; series mostly up to 92.2 µM
Method in brief: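 Concentration-dependent caspase 3/7 induction was assessed in HUV-EC-C cells exposed for 16 hours. Data scaled between DMSO and tamoxifen (100 uM) controls.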

[4] = Cellular Toxicity (caspase-3) SHSY5Y (AID 657); conditions: SH-SY5Y caspase-3 activation, DMSO zero, 10 µM staurosporine = 100%; series mostly up to 91.7 µM
Method in brief: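 Readout: caspase-cleaved peptide-aminoluciferin substrate driving luciferase light in SH-SY5Y neuroblastoma cells after 16 h treatment. Response normalized to DMSO and 10 uM staurosporine controls.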

[5] = Cellular Toxicity (caspase-3) BJ (AID 658); conditions: BJ fibroblasts, luminescence, normalized: DMSO 0%, staurosporine 100%; series mostly up to 91.7 µM
Method in brief: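 Readout: Caspase-Glo 3/7 luminescence increase in BJ cells after 16 hr treatment at 37 °C. Staurosporine and tamoxifen served as positive controls; AC50 values came from Hill modelling of data normalized to DMSO and 10 uM staurosporine.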

[6] = Cellular Toxicity (caspase-3) MRC-5 (AID 659); conditions: MRC-5 cells, luminescence, normalized: DMSO 0%, 10 µM staurosporine 100%; series mostly up to 91.7 µM
Method in brief: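 Concentration-dependent caspase 3/7 activation is measured in human normal lung fibroblasts (MRC-5) following 16-hour treatment. AC50 values come from standard Hill-equation modeling of luminescence normalized to DMSO and 10 uM staurosporine.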

[7] = Cellular Toxicity (caspase-3) Mesangial (AID 660); conditions: mesangial cells, normalized: DMSO 0%, 100 µM tamoxifen 100%; series mostly up to 91.7 µM;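 further: combined caspase 3 and 7 activity read by Caspase-Glo luminescence; cells exposed to compound for 16 h before the caspase read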
Method in brief: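 Mesangial cells, 1000/well, 5 h settle at 37 °C; compound 16 h, 37 °C; Caspase-Glo 3/7 reagent 20 min RT; luminescence. Norm.: DMSO = 0%, tamoxifen 100 uM = 100%. AC50, Hill fit.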

[8] = Cellular Toxicity (caspase-3) SK-N-SH (AID 661); conditions: SK-N-SH caspase-3 activation, qHTS, DMSO as zero, staurosporine as full; series mostly up to 91.7 µM
Method in brief: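 Human neuroblastoma SK-N-SH, 1500 cells/well, 5 hr pre-incubation, then compound 16 hr, 37 °C. Caspase-Glo 3/7 reagent, 1 hr RT, luminescence. Norm. to DMSO/10 uM staurosporine; Hill-fit AC50.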

[9] = Cellular Toxicity (caspase-3) H-4-II-E (AID 663); conditions: H-4-II-E rat hepatoma, scaled: DMSO 0%, 100 µM tamoxifen 100%; series mostly up to 92.2 µM;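 further: cells exposed to compound for 16 hr before readout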
Method in brief: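 Apoptosis induction is scored as increased luminescence from caspase 3/7 substrate cleavage in rat hepatoma H-4-II-E cells exposed to compound for 16 hr. Activity is scaled between DMSO and 100 uM tamoxifen.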

[10] = Cellular Toxicity (caspase-3) Hek293 (AID 664); conditions: HEK293 caspase-3 activation, DMSO = 0%, 100 µM tamoxifen = 100%; series mostly up to 92.2 µM;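 further: cells exposed to compound for 16 h at 37 °C before readout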
Method in brief: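 Cells plated, 5 hr at 37 °C; compounds added; 16 hr at 37 °C; Caspase-Glo 3/7 reagent, 20 min RT; luminescence read. Activation expressed relative to DMSO and 100 uM tamoxifen, AC50 by Hill model.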

[11] = Cellular Toxicity (caspase-3) N2a (AID 665); conditions: N2a cells, luminescence, normalized: DMSO 0%, 10 µM staurosporine 100%; series mostly up to 92.2 µM;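 further: compound exposure lasted 16 h at 37 °C before readout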
Method in brief: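 N2a cells, 1500/well, 5 h settle at 37 °C; cpd 16 h, 37 °C; Caspase-Glo 3/7, 1 h RT; luminescence. Norm: DMSO = 0, 10 uM staurosporine = 100%. AC50, Hill fit.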

[12] = Cellular Toxicity (caspase-3) NIH 3T3 (AID 666); conditions: NIH 3T3 caspase-3 activation, apoptosis/toxicity, 0% DMSO, 100% is 100 µM tamoxifen; series mostly up to 92.2 µM;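 further: 0% = DMSO basal and 100% = 100 µM tamoxifen stimulation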
Method in brief: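 Luminescence from aminoluciferin released by caspase-3/7 cleavage of a peptide substrate served as read-out. Mouse fibroblast NIH 3T3 cells were exposed to compounds over a concentration range for 16 hours, and AC50 values came from standard Hill modelling.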

[13] = Cellular Toxicity (caspase-3) Renal Proximal Tubule (AID 667); conditions: renal proximal tubule cells, primary cells freshly taken from rat, solvent-only wells 0%, staurosporine 100%; series mostly up to 91.7 µM;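 further: cells exposed to compound for 16 hours at 37 °C before detection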
Method in brief: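 Caspase-Glo 3/7 read-out, rat primary kidney proximal tubule cells. Compound exposure 16 h, 37 °C; detection after 1 h at RT. Activity scaled to DMSO and 10 uM staurosporine.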

[14] = qHTS assay for small molecule disruptors of the mitochondrial membrane potential - 5 hr assay (AID 651755; calls by dose curve; further: on the % scale 0 is the no-effect control and ±100 the full control effect; nearly all actives have a fitted effect of over 40% in size); conditions: JC-1-type ratio dye; series mostly up to 92.2 µM
Method in brief: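 HepG2, 2,000 cells/well, overnight attach; cpd or DMSO 5 hr, 37C/5% CO2; Mito-MPS 30 min 37C; fluor 490/535 + 540/590 nm.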

[15] = biological target: Tumor necrosis factor (Homo sapiens) (UniProt P01375); experiment: qHTS assay to identify small molecules that stimulate Tumor Necrosis Factor-alpha (TNF-alpha) secretion (AID 651757; active means well fitted curve in the direction sought with a large enough effect in the signal ratio; the % refers to the signal ratio; further: 0% is about no effect); conditions: Human cells, HTRF 665/615 ratio; series mostly up to 92.2 µM
Method in brief: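 Read-out is HTRF, a TR-FRET sandwich of cryptate- and XL665-labeled anti-TNF-alpha antibodies detecting cytokine secreted by THP-1 cells. Cells had been incubated with test compounds at 37 C for 17 hrs beforehand.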

[16] = qHTS assay for environmental chemicals that activate the Aryl hydrocarbon Receptor (AhR) signaling pathway (AID 651777); conditions: 1A2-DRE human hepatoma cells, luciferase, 24 h; stronger effect = higher value; further: % of control where 0% means no effect; nearly all actives have a fitted effect of over 15% in size
Method in brief: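 Stable CYP1A2 promoter/DRE-luciferase human hepatoma line treated 24 hr; One-Glo luminescence, 30 min RT.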

[17] = biological target: Peroxisome proliferator-activated receptor alpha (Homo sapiens) (UniProt Q07869); experiment: qHTS assay for small molecule agonists of the peroxisome proliferator-activated receptor alpha (PPARalpha) signaling pathway (AID 651778); conditions: PathHunter PPARalpha complementation, chemiluminescence, 6 h; stronger effect = higher value; further: % of control where 0% means no effect
Method in brief: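 Chemiluminescence from complemented enzyme reported PPARalpha activation in cells after 6 hr of compound treatment at 37 C. The detection reagent was incubated for 60 min at room temperature, and compounds were scored as agonists.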

[18] = qHTS assay for small molecule agonists of the antioxidant response element (ARE) signaling pathway measured by Nrf2-dependant transcriptional activity (AID 720636; active means well fitted curve in the direction sought with a large enough effect in the repeat runs; an effect the other way counts as inactive or inconclusive;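 further: HepG2 cells with an ARE-driven luciferase reporter; % of control where 0% means no effect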); conditions: ARE-luc HepG2, Nrf2 luciferase reporter, 16 h; series mostly up to 92.4 µM
Method in brief: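 Reporter gene assay, HepG2 ARE-luc: 16 hr compound, 37 C, 5% CO2; read-out luciferase luminescence.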

[19] = qHTS assay for small molecule antagonists of the retinoid-related orphan receptor gamma (ROR-gamma) signaling pathway - cell viability counter screen (AID 720652; active means well fitted curve in the direction sought with a large enough effect in the repeat runs; an effect the other way counts as inactive or inconclusive;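 further: compound exposure lasted 16 hr before ATP read; on the % scale 0 is the no-effect control and ±100 the full control effect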); conditions: RORgamma reporter cell line viability counter screen; series mostly up to 92.2 µM
Method in brief: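 Luminescence from CellTiter-Glo after 30 min at room temperature reported cellular ATP as the cytotoxicity measure. Cells were the CHO reporter line with doxycycline-induced ROR-gamma expression, exposed to compound for 16 hr at 37 C.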

[20] = qHTS assay for small molecule agonists of the antioxidant response element (ARE) signaling pathway measured by Nrf2-dependant transcriptional activity - cell viability counter screen (AID 720653; active means well fitted curve in the direction sought with a large enough effect in the repeat runs; an effect the other way counts as inactive or inconclusive; further: on the % scale 0 is the no-effect control and ±100 the full control effect); conditions: ARE-bla HepG2 viability, CellTiter-Glo ATP luminescence, 16 h; stronger effect = lower value
Method in brief: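 Cytotoxicity counter screen: intracellular ATP quantified by CellTiter-Glo luminescence in the same ARE-bla HepG2 plates, after 16 h compound exposure and a 2 h beta-lactamase substrate step.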

Sequence of Peroxisome proliferator-activated receptor alpha (Homo sapiens) (Q07869 whole entry, looked up): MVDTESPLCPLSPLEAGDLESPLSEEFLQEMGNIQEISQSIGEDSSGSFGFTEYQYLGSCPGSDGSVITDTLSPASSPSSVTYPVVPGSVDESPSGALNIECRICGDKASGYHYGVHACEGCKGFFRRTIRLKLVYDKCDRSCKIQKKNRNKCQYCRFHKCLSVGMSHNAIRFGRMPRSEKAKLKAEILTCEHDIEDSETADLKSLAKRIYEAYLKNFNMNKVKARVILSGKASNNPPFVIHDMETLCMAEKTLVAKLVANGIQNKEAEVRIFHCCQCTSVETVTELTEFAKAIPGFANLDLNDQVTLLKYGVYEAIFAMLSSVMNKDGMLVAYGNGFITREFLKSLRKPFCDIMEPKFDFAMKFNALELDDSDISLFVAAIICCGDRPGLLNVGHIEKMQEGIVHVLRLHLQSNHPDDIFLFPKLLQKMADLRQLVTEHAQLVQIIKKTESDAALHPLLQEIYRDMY
Sequence of Tumor necrosis factor (Homo sapiens) (P01375 whole entry, looked up): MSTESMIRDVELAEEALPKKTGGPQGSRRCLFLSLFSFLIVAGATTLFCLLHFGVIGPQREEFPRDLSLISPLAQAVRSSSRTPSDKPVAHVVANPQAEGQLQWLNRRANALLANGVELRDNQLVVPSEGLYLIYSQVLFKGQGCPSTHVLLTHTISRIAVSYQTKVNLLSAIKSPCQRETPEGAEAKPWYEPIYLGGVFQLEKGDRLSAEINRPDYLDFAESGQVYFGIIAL

C=CC(C)(O)CCC=C(C)C (stereo not given)
inactive: outcome [1] | outcome [2] | outcome [3] | outcome [4] | outcome [5] | outcome [6] | outcome [7] | outcome [8] | outcome [9] | outcome [10] | outcome [11] | outcome [12] | outcome [13] | outcome [14] | outcome [15] | activation [16] -0.577% and 0.957% | max response [17] -3.46% and 0.843% | outcome [18] | outcome [19] | max response [20] 12.9% and 1.07%

COS(C)(=O)=O
inactive: outcome [1] | outcome [2] | outcome [3] | outcome [4] | outcome [5] | outcome [6] | outcome [7] | outcome [8] | outcome [9] | outcome [10] | outcome [11] | outcome [12] | outcome [13] | outcome [14] | outcome [15] | activation [16] -0.488% | max response [17] 5.12% | outcome [18] | outcome [19] | max response [20] -2.28%

C=C(C)[C@H]1CC=C(C)C(=O)C1
inactive: outcome [1] | outcome [2] | outcome [3] | outcome [4] | outcome [5] | outcome [6] | outcome [7] | outcome [8] | outcome [9] | outcome [10] | outcome [11] | outcome [12] | outcome [13] | outcome [14] | outcome [15] | activation [16] -0.835% and 2.01% | max response [17] -1.19% and -3.66% | outcome [18] | outcome [19] | max response [20] -9.52% and 8.39%

Cc1occc(=O)c1O
inactive: outcome [1] | outcome [2] | outcome [3] | outcome [4] | outcome [5] | outcome [6] | outcome [7] | outcome [8] | outcome [9] | outcome [10] | outcome [11] | outcome [12] | outcome [13] | outcome [14] | outcome [15] | activation [16] 0.287% | max response [17] -2.16% | outcome [18] | outcome [19] | max response [20] 5.21%
